Data reported in paper PMC7862700, “An all-to-all approach to the identification of sequence-specific readers for epigenetic DNA modifications on cytosine”.

Key:
Assay in all cases: DAPPL (digital affinity profiling via proximity ligation, sequencing); 10 mM Tris-HCl pH 7.5, 50 mM NaCl, 1 mM DTT, 4% glycerol, room temperature, 30 min; GST-TFs on glutathione beads, 16-mer random dsDNA library, 0.1% formaldehyde crosslink after washing; high values mean tight binding
Conditions in all cases: protein: recombinant; tags: N-terminal GST; dsDNA, one strand shown
FLI1 = biological target: T1, FLI1 (Homo sapiens, UniProt Q01543 1-452)
T1 sequence: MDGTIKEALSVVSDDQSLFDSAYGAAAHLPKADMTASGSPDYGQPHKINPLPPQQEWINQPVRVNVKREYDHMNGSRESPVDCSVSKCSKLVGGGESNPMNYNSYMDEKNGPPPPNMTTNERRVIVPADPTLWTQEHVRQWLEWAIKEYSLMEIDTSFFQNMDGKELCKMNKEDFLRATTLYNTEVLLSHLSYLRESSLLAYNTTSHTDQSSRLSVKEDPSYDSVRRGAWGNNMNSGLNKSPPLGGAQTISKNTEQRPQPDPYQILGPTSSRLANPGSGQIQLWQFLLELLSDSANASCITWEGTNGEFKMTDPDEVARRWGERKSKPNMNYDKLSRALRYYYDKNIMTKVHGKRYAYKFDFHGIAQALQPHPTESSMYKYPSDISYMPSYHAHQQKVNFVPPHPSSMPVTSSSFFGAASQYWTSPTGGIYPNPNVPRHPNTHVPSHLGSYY
Procedure, shortened: (§1)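 GST fusions of human transcription factors were expressed in yeast and captured with glutathione beads. Once given DNA barcodes and pooled alongside a tag-only sample, they were incubated for 30 min at room temperature with 200 nmole of a random double-stranded 16-mer DNA library in Tris/NaCl/DTT/glycerol buffer, then washed, crosslinked (0.1% formaldehyde), proximity-ligated, PCR-amplified and sequenced on an Illumina NextSeq500. The binding signal of each hexamer is its read frequency for a factor divided by its frequency for the tag-only sample.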

SPI1 = SPI1 (Homo sapiens, UniProt P17947 1-270)
Procedure, shortened: as §1

ELK3 = biological target: T2, ELK3 (Homo sapiens, UniProt P41970 1-407)
T2 sequence: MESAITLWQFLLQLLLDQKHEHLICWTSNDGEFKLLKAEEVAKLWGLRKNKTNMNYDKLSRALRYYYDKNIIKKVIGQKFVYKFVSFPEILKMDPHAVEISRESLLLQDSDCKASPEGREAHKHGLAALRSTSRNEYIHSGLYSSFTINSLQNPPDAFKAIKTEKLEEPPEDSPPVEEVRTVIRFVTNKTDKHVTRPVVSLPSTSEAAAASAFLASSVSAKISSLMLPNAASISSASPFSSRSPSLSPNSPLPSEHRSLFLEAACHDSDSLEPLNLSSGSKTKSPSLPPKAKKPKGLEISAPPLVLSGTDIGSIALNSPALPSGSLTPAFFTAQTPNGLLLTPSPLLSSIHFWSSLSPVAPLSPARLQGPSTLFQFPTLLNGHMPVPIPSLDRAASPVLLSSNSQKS
Procedure, shortened: as §1

ELF5 = biological target: T3, ELF5 (Homo sapiens, UniProt Q9UKW6-2 1-255)
T3 sequence: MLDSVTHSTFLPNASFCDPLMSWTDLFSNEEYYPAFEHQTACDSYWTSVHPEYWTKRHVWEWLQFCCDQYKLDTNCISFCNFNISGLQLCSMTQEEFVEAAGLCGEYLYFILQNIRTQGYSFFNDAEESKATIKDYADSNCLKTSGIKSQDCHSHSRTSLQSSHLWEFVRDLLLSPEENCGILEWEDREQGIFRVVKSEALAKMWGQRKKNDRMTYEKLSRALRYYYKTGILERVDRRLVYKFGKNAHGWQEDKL
Procedure, shortened: as §1

CRX = CRX (Homo sapiens, UniProt O43186 1-299)
CRX, sequence (O43186 whole entry): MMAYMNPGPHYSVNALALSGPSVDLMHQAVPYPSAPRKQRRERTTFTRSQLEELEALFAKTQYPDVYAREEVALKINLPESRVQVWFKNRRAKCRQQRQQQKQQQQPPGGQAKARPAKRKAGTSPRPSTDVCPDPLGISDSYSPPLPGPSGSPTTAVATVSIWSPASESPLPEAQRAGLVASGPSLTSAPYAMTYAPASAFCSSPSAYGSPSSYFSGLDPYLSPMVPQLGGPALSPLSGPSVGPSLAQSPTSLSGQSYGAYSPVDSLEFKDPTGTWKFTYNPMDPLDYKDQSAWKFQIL
Procedure, shortened: as §1

| Sequence | binding signal (FLI1) | binding signal (SPI1) | binding signal (ELK3) | binding signal (ELF5) | binding signal (CRX) |
| --- | --- | --- | --- | --- | --- |
| GCCCAA | 1.04 fold enrichment (6-mer frequency, TF over GST control) | 1.01 fold enrichment (6-mer frequency, TF over GST control) |  |  |  |
| CATGTT | 1.05 fold enrichment (6-mer frequency, TF over GST control) | 1.04 fold enrichment (6-mer frequency, TF over GST control) |  |  |  |
| GGTATC | 1.11 fold enrichment (6-mer frequency, TF over GST control) | 1.02 fold enrichment (6-mer frequency, TF over GST control) |  |  |  |
| GTTGAC | 1.11 fold enrichment (6-mer frequency, TF over GST control) | 1.15 fold enrichment (6-mer frequency, TF over GST control) | 1.2 fold enrichment (6-mer frequency, TF over GST control) | 1.07 fold enrichment (6-mer frequency, TF over GST control) |  |
| CATGAC | 1.23 fold enrichment (6-mer frequency, TF over GST control) | 1.28 fold enrichment (6-mer frequency, TF over GST control) | 1.17 fold enrichment (6-mer frequency, TF over GST control) | 1.12 fold enrichment (6-mer frequency, TF over GST control) |  |
| GCCTGA | 1.05 fold enrichment (6-mer frequency, TF over GST control) | 1.05 fold enrichment (6-mer frequency, TF over GST control) |  | 1.05 fold enrichment (6-mer frequency, TF over GST control) |  |
| CGCCTG | 1.11 fold enrichment (6-mer frequency, TF over GST control) | 1.1 fold enrichment (6-mer frequency, TF over GST control) | 1.06 fold enrichment (6-mer frequency, TF over GST control) | 1.12 fold enrichment (6-mer frequency, TF over GST control) |  |
| GTAGCT | 1.15 fold enrichment (6-mer frequency, TF over GST control) | 1.09 fold enrichment (6-mer frequency, TF over GST control) | 1.07 fold enrichment (6-mer frequency, TF over GST control) | 1.07 fold enrichment (6-mer frequency, TF over GST control) | 1.02 fold enrichment (6-mer frequency, TF over GST control) |
| CGTAGC | 1.13 fold enrichment (6-mer frequency, TF over GST control) | 1.04 fold enrichment (6-mer frequency, TF over GST control) |  | 1.05 fold enrichment (6-mer frequency, TF over GST control) |  |
| GTACCC | 1.08 fold enrichment (6-mer frequency, TF over GST control) | 1.16 fold enrichment (6-mer frequency, TF over GST control) | 1.12 fold enrichment (6-mer frequency, TF over GST control) | 1.01 fold enrichment (6-mer frequency, TF over GST control) |  |
| TGTGCG | 1.03 fold enrichment (6-mer frequency, TF over GST control) |  | 1.01 fold enrichment (6-mer frequency, TF over GST control) | 1.07 fold enrichment (6-mer frequency, TF over GST control) |  |
| TGTAAC | 1.29 fold enrichment (6-mer frequency, TF over GST control) | 1.36 fold enrichment (6-mer frequency, TF over GST control) | 1.2 fold enrichment (6-mer frequency, TF over GST control) | 1.21 fold enrichment (6-mer frequency, TF over GST control) |  |
| ACCAAA | 1.01 fold enrichment (6-mer frequency, TF over GST control) | 1.06 fold enrichment (6-mer frequency, TF over GST control) |  |  |  |
| GCCTGC | 1.03 fold enrichment (6-mer frequency, TF over GST control) | 1.06 fold enrichment (6-mer frequency, TF over GST control) | 1.08 fold enrichment (6-mer frequency, TF over GST control) | 1.09 fold enrichment (6-mer frequency, TF over GST control) |  |
| TGGCCG | 1.11 fold enrichment (6-mer frequency, TF over GST control) | 1.14 fold enrichment (6-mer frequency, TF over GST control) | 1.14 fold enrichment (6-mer frequency, TF over GST control) |  |  |
| TATGTC | 1.05 fold enrichment (6-mer frequency, TF over GST control) | 1.06 fold enrichment (6-mer frequency, TF over GST control) | 1.14 fold enrichment (6-mer frequency, TF over GST control) | 1.05 fold enrichment (6-mer frequency, TF over GST control) |  |
